Values joined by “and” are separate entries in the source; they are usually repeats but may differ in a detail not shown here. Identical values can stand only once. Inconclusive results are not listed. Active and inactive are the calls of the source. Unless noted, calls follow the shape of the dose curve; as a rule, active = well fitted curve in the direction sought with a large enough effect; inconclusive = small, poorly fitted or top-dose-only effect, or another doubt; inactive = no such curve, though single readings can be large; an effect the other way counts as inactive or inconclusive. Where a SMILES comes first, the peptide text is derived from it. The star is where a group is joined. Cbz = O=C(OCc1ccccc1)*
Key:
[1] = target: Cellular tumor antigen p53 (Homo sapiens) (UniProt P04637); experiment: Primary qHTS for small molecule compounds that upregulate eGFP-tagged delta133p53alpha (in N-terminal) cells. (AID 2060322); conditions: NCI-H358 eGFP-delta133p53alpha fluorescence, 24 h; activation: stronger effect = higher value;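 also: 0% = DMSO vehicle and 100% = reference activator; nearly all actives have a fitted effect of over 75% in size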
Cellular tumor antigen p53 (Homo sapiens), sequence (P04637 whole entry, looked up): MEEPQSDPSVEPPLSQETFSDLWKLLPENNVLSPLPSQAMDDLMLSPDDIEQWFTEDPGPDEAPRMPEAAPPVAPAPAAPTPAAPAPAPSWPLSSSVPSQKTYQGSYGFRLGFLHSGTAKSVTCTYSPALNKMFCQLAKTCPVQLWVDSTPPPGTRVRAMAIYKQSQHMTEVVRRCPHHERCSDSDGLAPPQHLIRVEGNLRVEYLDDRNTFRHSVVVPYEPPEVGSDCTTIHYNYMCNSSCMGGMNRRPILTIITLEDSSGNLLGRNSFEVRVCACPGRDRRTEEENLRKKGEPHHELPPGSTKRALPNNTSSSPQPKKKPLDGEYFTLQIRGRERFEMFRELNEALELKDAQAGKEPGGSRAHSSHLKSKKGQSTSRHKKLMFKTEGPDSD
How it was run: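 NCI-H358 cells pre-induced 24 h with 10 ng/ml doxycycline to express N-terminal eGFP-delta133p53alpha, then dosed 24 h at 37C without doxycycline; fixed, Hoechst-stained, GFP intensity by laser scanning cytometry, normalized to DMSO (0%) and 57.5 uM 5-azacytidine (100%).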

[2] = target: Cellular tumor antigen p53 (Homo sapiens) (UniProt P04637); experiment: Primary qHTS for small molecule compounds that upregulate eGFP-tagged delta133p53alpha (in C-terminal) cells. (AID 2060324); conditions: NCI-H358 delta133p53alpha-eGFP (C-terminal tag), GFP fluorescence imaging, 24 h; series mostly up to 57.5 µM;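 also: 0% = DMSO wells and 100% = 57.5 µM 5-azacytidine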
How it was run: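 C-terminal eGFP-tagged delta133p53alpha NCI-H358 line; dox-induced (100 ng/ml, 24 h) then plated without dox; compounds pinned in titration, 24 h 37 °C/5% CO2; PFA fix, Hoechst nuclei; GFP by LSC.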

[3] = target: Aldehyde dehydrogenase, mitochondrial (Homo sapiens) (UniProt P05091); experiment: qHTS for Inhibitors of the Aldehyde Dehydrogenase Family (ALDH2) Validation screens (AID 2061302; active = well fitted inhibition curve with a large enough effect; title and protocol of this record describe different tests;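 also: plate controls were DMSO vehicle for no effect and maximal DPI positive control response for full effect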); conditions: ALDH inhibition qHTS; series mostly up to 42.6 µM
[4] = target: Retinaldehyde dehydrogenase 3 (Homo sapiens) (UniProt P47895); experiment: qHTS for Inhibitors of the Aldehyde Dehydrogenase Family (ALDH1A3) Validation screen (AID 2061312); conditions: ALDH1A3 enzyme inhibition qHTS validation, fluorescence; series mostly up to 84.7 µM; also: % is scaled to controls: 0 for no effect and ±100 for the full control effect; nearly all actives have a fitted effect of over 45% in size

COC(=O)C(C)(N)Cc1ccc(O)cc1 (stereo unspecified)
inactive: activation [1] -5.7% | Potency [2] | Potency [3] | Potency [4]

O=C(c1ccc2c(c1)OCCO2)N1CCCCC1
inactive: activation [1] 8.27% | Potency [2] | Potency [3] | Potency [4]

Fc1ccc(C(OCCCc2cnc[nH]2)c2ccc(F)cc2)cc1
inactive: activation [1] -45.7% | Potency [2] | Potency [3] | Potency [4]

CN(C)C(=O)Oc1cccc([N+](C)(C)C)c1
inactive: activation [1] -10.7% and -13.7% | Potency [2] | Potency [3] | Potency [4]

NC/C=C/C(=O)O
inactive: activation [1] 18.6% and -17.5% | Potency [2] | Potency [3] | Potency [4]

N[C@@H](Cc1ccc(F)cc1)C(=O)O
inactive: activation [1] -38.4% | Potency [2] | Potency [3] | Potency [4]

COC1(C2=NCCN2)COc2ccccc2O1 (stereo unspecified)
inactive: activation [1] -0.599% | Potency [2] | Potency [3] | Potency [4]

c1ccc(C2CN3CCSC3=N2)cc1 (stereo unspecified)
inactive: activation [1] 27% | Potency [2] | Potency [3] | Potency [4]

O=c1[nH]ccc2c(O)cccc12
inactive: activation [1] -33.7% | Potency [2] | Potency [3] | Potency [4]

CN/C(=C\[N+](=O)[O-])NCCSCc1ccc(CN(C)C)o1
inactive: activation [1] 7.34% and -15.3% | Potency [2] | Potency [3] | Potency [4]

COc1ccc(CCn2nnnc2C2(c3ccc(C)cc3)CC2)cc1
inactive: activation [1] -20.3% | Potency [2] | Potency [3] | Potency [4]

CN(C)c1nc(N)c(C(=O)N=C(N)N)nc1Cl
inactive: activation [1] -52.6% | Potency [2] | Potency [3] | Potency [4]

C#C[C@]1(O)CC[C@H]2[C@@H]3CCC4=Cc5oncc5CC4(C)[C@H]3CCC21C (stereo partly specified)
inactive: activation [1] -35.6% | Potency [2] | Potency [3] | Potency [4]

N[C@H](CCCP(=O)(O)O)C(=O)O
inactive: activation [1] -16.6% | Potency [2] | Potency [3] | Potency [4]

O=C(O)CCC/C=C\C[C@@H]1[C@@H](/C=C/[C@H](O)C2Cc3ccccc3C2)[C@@H](F)C[C@@H]1O
inactive: activation [1] -5.22% | Potency [2] | Potency [3] | Potency [4]

CCCC(CCC)C(=O)OC1CC2CCC(C1)[N+]2(C)C (stereo unspecified)
inactive: activation [1] -17.7% | Potency [2] | Potency [3] | Potency [4]

COc1cc(CC(=O)O)ccc1O
inactive: activation [1] -3.12% | Potency [2] | Potency [3] | Potency [4]

OC1(c2ccc(Cl)cc2)CCN(Cc2c[nH]c3ccccc23)CC1
inactive: activation [1] -4.41% | Potency [2] | Potency [3] | Potency [4]

CCn1nc(C(=O)O)c(=O)c2cc3c(cc21)OCO3
inactive: activation [1] -7.53% and -29.2% | Potency [2] | Potency [3] | Potency [4]

C#CCn1c(=O)c2c(ncn2C)n(C)c1=O
inactive: activation [1] -14.7% | Potency [2] | Potency [3] | Potency [4]

CC(C)[C@H](NC(=O)OCc1ccccc1)C(=O)N[C@H](C=O)Cc1ccccc1 (Cbz-Val-Phe-aldehyde)
inactive: activation [1] -5.34% | Potency [2] | Potency [3] | Potency [4]

Nc1cc(Cl)c(NC2=NCCN2)c(Cl)c1
inactive: activation [1] -1.06% | Potency [2] | Potency [3] | Potency [4]

CN1CC(=O)N/C1=N/C(=O)Nc1cccc(Cl)c1
inactive: activation [1] 5.86% | Potency [2] | Potency [3] | Potency [4]

Cc1cccc(C)c1NC(=O)C(C)N (stereo unspecified)
inactive: activation [1] 10.9% and -14% | Potency [2] | Potency [3] | Potency [4]

COCc1nc2c([nH]1)c(=O)n(C)c(=O)n2CC(C)C
inactive: activation [1] 12.4% | Potency [2] | Potency [3] | Potency [4]

CC1=NS(=O)(=O)c2cc(Cl)ccc2N1
inactive: activation [1] 19.8% and -34.3% | Potency [2] | Potency [3] | Potency [4]

COc1ccccc1N1CCN(CCCNc2c(C)c(=O)n(C)c(=O)n2C)CC1
inactive: activation [1] -0.789% | Potency [2] | Potency [3] | Potency [4]

CC(C)CC(NP(=O)(O)O[C@@H]1O[C@@H](C)[C@H](O)[C@@H](O)[C@H]1O)C(=O)NC(Cc1c[nH]c2ccccc12)C(=O)O (stereo partly specified)
inactive: activation [1] -14.9% | Potency [2] | Potency [3] | Potency [4]

CC(=O)SC1CC2=CC(=O)CC[C@]2(C)C2CC[C@@]3(C)C(CC[C@@]34CCC(=O)O4)C12 (stereo partly specified)
inactive: activation [1] -47.2% | Potency [2] | Potency [3] | Potency [4]

Clc1nccc2c1ccc1ccccc12
inactive: activation [1] -42.2% | Potency [2] | Potency [3] | Potency [4]

O=C(O)c1cc2cc(Cc3cccnc3)ccc2o1
inactive: activation [1] 19.6% | Potency [2] | Potency [3] | Potency [4]

CCOC(=O)C1=C[C@]2(CC)CCCN3CCc4c(n1c1ccccc41)[C@@H]32
inactive: activation [1] 20.9% and -18.2% | Potency [2] | Potency [3] | Potency [4]

N#Cc1cc2nc(O)c(O)nc2cc1[N+](=O)[O-]
inactive: activation [1] -30.1% | Potency [2] | Potency [3] | Potency [4]

COc1cccc(C(=O)NCCN2CCN(c3ccc(Cl)cc3)CC2)c1
inactive: activation [1] -34.4% | Potency [2] | Potency [3] | Potency [4]

COc1cc(CNC(=O)CCCCCCC(C)C)ccc1O
inactive: activation [1] 0.736% | Potency [2] | Potency [3] | Potency [4]

COc1ccc(C(=O)NCc2cccnc2)cc1C(=O)NCc1cccnc1
inactive: activation [1] -12.6% | Potency [2] | Potency [3] | Potency [4]

CCC(=O)N1CCN(C(=O)c2ccccc2)CC1
inactive: activation [1] -16% | Potency [2] | Potency [3] | Potency [4]

CN(C)C(N)=NCCC[C@H](N)C(=O)O
inactive: activation [1] -10.9% | Potency [2] | Potency [3] | Potency [4]

NOCC(=O)O
inactive: activation [1] -16.6% | Potency [2] | Potency [3] | Potency [4]

CSc1ccccc1N1CCN(CCCCCC(=O)NC2CCCc3ccccc32)CC1 (stereo unspecified)
inactive: activation [1] -61.7% | Potency [2] | Potency [3] | Potency [4]

CCN1CCCC1CNC(=O)c1cc(S(N)(=O)=O)ccc1OC (stereo unspecified)
inactive: activation [1] 8% and -7.28% | Potency [2] | Potency [3] | Potency [4]

CNC(=O)[C@H]1O[C@@H](n2cnc3c(NCc4ccc(N)cc4)ncnc32)[C@H](O)[C@@H]1O
inactive: activation [1] -32.5% | Potency [2] | Potency [3] | Potency [4]

CNC(=O)c1cc2c(cn1)[nH]c1ccccc12
inactive: activation [1] 11.5% | Potency [2] | Potency [3] | Potency [4]

CC1CCN(CC[C@H]2CCCN2S(=O)(=O)c2cccc(O)c2)CC1
inactive: activation [1] -4.01% | Potency [2] | Potency [3] | Potency [4]
